In PubChem BioAssay (Tox21):
Inconclusive results are not listed. Calls of active or inactive are those of the source. Unless noted, the call rests on the fitted dose curve.

Assays:
[1] = Nuclear factor erythroid 2-related factor 2/antioxidant responsive element (Nrf2/ARE) small molecule agonists: qHTS cell viability counter screen in human keratinocytes (AID 1919968; active means well fitted cell-killing curve with a large enough effect in the repeat runs; further: nearly all actives have a fitted effect of over 55% in size)
How it was run: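 HaCaT ARE reporter line, 1,500 cells/well; 5 h settle, 37 C/5% CO2; cpd in DMSO pinned; 23 h exposure; CellTiter-Fluor, 1 h; fluorescence.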

[2] = Nuclear factor erythroid 2-related factor 2/antioxidant responsive element (Nrf2/ARE) small molecule agonists: luciferase reporter gene qHTS assay in human keratinocytes (AID 1919969); further: nearly all actives have a fitted effect of over 35% in size
[3] = biological target: Gonadotropin-releasing hormone receptor (Homo sapiens) (UniProt P30968); experiment: Human gonadotropin-releasing hormone receptor (GnRHR) small molecule agonists, calcium flux assay in GnRHR-HEK293 cells (AID 1920063); further: nearly all actives have a fitted effect of over 35% in size
How it was run: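 GnRHR-HEK293, 1500 cells/well, 18 h 37 C/5% CO2; Ca dye 1 h 37 C; cpd pinned (DMSO), agonist mode; kinetic FL 480/540, 3 min, 1 s reads; 15 conc, n=3.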

[4] = G protein-coupled receptor (GPCR) small molecule agonists, calcium flux assay: HEK293 wild type cell line counter screen (AID 1920065)
How it was run: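 Kinetic fluorescence at Ex/Em 480/540, recorded every second over 3 min, served as the read-out after compound addition. Each compound was tested at 15 concentrations in triplicate on cells pre-loaded with calcium dye for 1 h.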

[5] = p53 small molecule agonists, cell-based qHTS assay with human liver microsomes (AID 1963577);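 further: p53 response element beta-lactamase reporter cells with liver microsomes plus NADPH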
How it was run: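 With metabolic activation: human liver microsomes (0.5 mg/mL final) plus NADPH (0.5 mg/mL final) added alongside compounds to p53RE-bla cells; 16 h 37 C exposure; beta-lactamase read by LiveBLAzer fluorescence.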

[6] = p53 small molecule agonists, cell-based qHTS assay with rat liver microsomes (AID 1963578)
How it was run: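 Metabolic activation by rat liver microsomes and NADPH, each 0.5 mg/mL final, added right after compounds to p53RE-bla reporter cells (4,000/well, plated 5 h earlier). 16 h at 37 C, then LiveBLAzer substrate for 2 h at room temperature in the dark; fluorescence read-out.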

[7] = p53 small molecule agonists, cell-based qHTS assay with rat liver microsomes: qHTS cell viability counter screen (AID 1963580); further: nearly all actives have a fitted effect of over 45% in size
How it was run: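 p53RE-bla HCT-116 cells (4,000/well) rested 5 h at 37 C, then given Tox21 compounds in DMSO with rat liver microsomes (0.5 mg/mL final) plus NADPH (0.5 mg/mL final) for 16 h at 37 C. Viability read by CellTiter-Glo luminescence after 30 min at room temperature.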

[8] = p53 small molecule agonists, cell-based qHTS assay: qHTS cell viability counter screen (AID 1963581); further: nearly all actives have a fitted effect of over 45% in size
How it was run: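 HCT-116 p53RE-bla cells, 4,000/well, plated 5 h before compound pin transfer; 16 h at 37 C; bla substrate 2 h RT; then CellTiter-Glo, 30 min RT, luminescence.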

[9] = p53 small molecule agonists, cell-based qHTS assay (AID 1963582; active means well fitted activation curve with a large enough effect in the signal ratio in the repeat runs, not every such curve was filed as active; the % refers to the signal ratio)
How it was run: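 Reporter line: p53RE-bla. Pre-incubation 5 h, 37 C, 5% CO2; compound (DMSO, pin tool) 16 h, 37 C; B/G FRET substrate 2 h RT; fluorescence intensity read.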

[10] = biological target: 5-hydroxytryptamine receptor 2A (Homo sapiens) (UniProt P28223); experiment: 5-hydroxytryptamine receptor 2A (HTR2A) small molecule antagonists, cell-based qHTS assay (AID 1963586); further: nearly all actives have a fitted effect of over 45% in size
How it was run: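 Antagonist-mode intracellular calcium assay: DOI (4 nM) added after 5 min compound pre-incubation at room temperature to dye-loaded HTR2A-CHO cells. Fluorescence followed for 3 min, sampled every second.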

[11] = biological target: 5-hydroxytryptamine receptor 2A (Homo sapiens) (UniProt P28223); experiment: 5-hydroxytryptamine receptor 2A (HTR2A) small molecule agonists, cell-based qHTS assay (AID 1963587); further: nearly all actives have a fitted effect of over 30% in size
How it was run: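 HTR2A-CHO cells, plated 18 h at 37 C/5% CO2, dye-loaded 1 h at 37 C; compounds in DMSO added by pin tool (agonist mode). Intracellular calcium flux read as kinetic fluorescence on FDSS over 2 min at 1 s intervals.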

[12] = biological target: Muscarinic acetylcholine receptor M1 (Homo sapiens) (UniProt P11229); experiment: Cholinergic receptor muscarinic 1 (CHRM1) small molecule antagonists, cell-based qHTS assay (AID 1963588); further: nearly all actives have a fitted effect of over 40% in size
How it was run: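 CHRM1-CHO calcium-flux assay, antagonist mode. Cells were seeded 18 h, dye-loaded 1 h at 37 C and given compound for 5 min at RT, then acetylcholine was added at 50nM. FDSS fluorescence was read 3 min; 15 concentrations, three runs.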

[13] = biological target: Muscarinic acetylcholine receptor M1 (Homo sapiens) (UniProt P11229); experiment: Cholinergic receptor muscarinic 1 (CHRM1) small molecule agonists, cell-based qHTS assay (AID 1963589); further: nearly all actives have a fitted effect of over 35% in size
How it was run: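 Human M1 in stable CHO line; 18 h plating, 1 h dye load 37 C; cpd added (agonist mode); Ca2+ fluorescence kinetic read, 1 s intervals; 15 conc, 3 runs.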

[14] = cAMP Responsive Elements (CRE) small molecule agonists, cell-based qHTS assay (AID 1963590)
How it was run: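 HEK 293T CRE-bla, 2,000 cells/well, 18 h preincubation 37 C/5% CO2; cpds (DMSO) pinned, 3 h; LiveBLAzer B/G FRET substrate, 2 h RT.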

[15] = cAMP Responsive Elements (CRE) small molecule antagonists, cell-based qHTS assay (AID 1963591; active means well fitted inhibition curve with a large enough effect in the signal ratio in the repeat runs, not every such curve was filed as active; the % refers to the signal ratio)
How it was run: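 Beta-lactamase reporter read by FRET substrate (LiveBLAzer B/G) after 2 h at room temperature. CRE-bla HEK293T cells had received compound plus 0.25 uM (final) NKH477 for 3 h at 37 °C.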

[16] = biological target: Beta-2 adrenergic receptor (Homo sapiens) (UniProt P07550); experiment: Adrenergic beta2 receptor (ADRB2) small molecule agonists, cell-based qHTS assay (AID 1963593);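 further: CHO cells stably overexpressing human ADRB2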
How it was run: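 CHO cells stably over-expressing ADRB2 were plated overnight at 37C, then dosed with compounds plus a stimulation mix containing 100uM IBMX and 25uM Ro-20-1724 for 0.5hr at room temperature. cAMP was measured by HTRF competition, 1hr.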

[17] = biological target: D(2) dopamine receptor (Homo sapiens) (UniProt P14416); experiment: Dopamine D2 receptor (DRD2) small molecule agonists, cell-based qHTS assay (AID 1963594); further: nearly all actives have a fitted effect of over 35% in size
How it was run: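 HEK293 cells stably expressing DRD2 were cultured 24 h at 37 C, then given Ro20-1724 (0.1 mM final) and compounds for 10 min at room temperature. NKH477 (200nM) was then added for 30 min. cAMP was read by HTRF.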

[18] = biological target: D(2) dopamine receptor (Homo sapiens) (UniProt P14416); experiment: Dopamine D2 receptor (DRD2) small molecule antagonists, cell-based qHTS assay (AID 1963595; active means well fitted inhibition curve with a large enough effect in the signal ratio in the repeat runs, with a control signal flat; the % refers to the signal ratio)
How it was run: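 In this cell-based antagonist screen, compounds act for 10 min at room temperature before a 30 min challenge with 12 nM quinpirole and 200 nM NKH477. cAMP is quantified by HTRF competition in DRD2-HEK293 cells containing 0.1 mM Ro20-1724.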

[19] = p53 small molecule agonists, cell-based qHTS assay with human liver microsomes: qHTS cell viability counter screen (AID 1963579); further: nearly all actives have a fitted effect of over 45% in size
How it was run: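 Metabolic activation used human liver microsomes and NADPH, both 0.5 mg/mL final, over 16 hours at 37 C on p53RE-bla cells (4,000/well). Cytotoxicity measured by CellTiter-Glo luminescence, 30 min at room temperature.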

[20] = biological target: Beta-2 adrenergic receptor (Homo sapiens) (UniProt P07550); experiment: Adrenergic beta2 receptor (ADRB2) small molecule antagonists, cell-based qHTS assay (AID 1963592); further: series mostly up to about 92 µM; nearly all actives have a fitted effect of over 50% in size
How it was run: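 Cells (CHO, stable ADRB2 overexpression) incubated 18-20hr at 37C; compounds added from DMSO; agonist mix (1nM isoproterenol, 100uM IBMX, 25uM Ro-20-1724) added; 0.5hr RT; d2-cAMP and anti-cAMP-cryptate added; 1hr RT; 665/615 nm read.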

Measured: Potency

Sequence of Gonadotropin-releasing hormone receptor (Homo sapiens) (P30968 whole entry, looked up): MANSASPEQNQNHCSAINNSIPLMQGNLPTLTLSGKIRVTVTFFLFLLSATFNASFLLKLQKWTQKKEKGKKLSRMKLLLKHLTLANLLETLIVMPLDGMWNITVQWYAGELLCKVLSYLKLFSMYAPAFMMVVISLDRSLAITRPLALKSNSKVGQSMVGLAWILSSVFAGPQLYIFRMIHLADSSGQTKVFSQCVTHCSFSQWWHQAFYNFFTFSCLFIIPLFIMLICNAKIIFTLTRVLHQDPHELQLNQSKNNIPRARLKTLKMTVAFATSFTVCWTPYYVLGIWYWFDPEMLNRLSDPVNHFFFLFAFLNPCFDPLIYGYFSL
Sequence of 5-hydroxytryptamine receptor 2A (Homo sapiens) (P28223 whole entry, looked up): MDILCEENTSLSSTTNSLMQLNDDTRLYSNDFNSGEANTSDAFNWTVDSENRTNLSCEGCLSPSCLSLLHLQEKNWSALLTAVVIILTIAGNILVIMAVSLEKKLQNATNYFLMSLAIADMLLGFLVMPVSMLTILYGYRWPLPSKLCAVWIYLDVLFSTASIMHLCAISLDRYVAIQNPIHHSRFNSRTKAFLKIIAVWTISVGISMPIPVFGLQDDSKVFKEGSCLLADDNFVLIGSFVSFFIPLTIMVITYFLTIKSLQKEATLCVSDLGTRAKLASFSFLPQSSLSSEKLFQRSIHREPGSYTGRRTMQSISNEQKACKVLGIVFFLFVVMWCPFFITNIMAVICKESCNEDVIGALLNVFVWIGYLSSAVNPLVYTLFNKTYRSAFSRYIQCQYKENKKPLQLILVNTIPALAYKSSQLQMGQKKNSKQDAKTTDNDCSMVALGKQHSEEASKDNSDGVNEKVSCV
Sequence of Muscarinic acetylcholine receptor M1 (Homo sapiens) (P11229 whole entry, looked up): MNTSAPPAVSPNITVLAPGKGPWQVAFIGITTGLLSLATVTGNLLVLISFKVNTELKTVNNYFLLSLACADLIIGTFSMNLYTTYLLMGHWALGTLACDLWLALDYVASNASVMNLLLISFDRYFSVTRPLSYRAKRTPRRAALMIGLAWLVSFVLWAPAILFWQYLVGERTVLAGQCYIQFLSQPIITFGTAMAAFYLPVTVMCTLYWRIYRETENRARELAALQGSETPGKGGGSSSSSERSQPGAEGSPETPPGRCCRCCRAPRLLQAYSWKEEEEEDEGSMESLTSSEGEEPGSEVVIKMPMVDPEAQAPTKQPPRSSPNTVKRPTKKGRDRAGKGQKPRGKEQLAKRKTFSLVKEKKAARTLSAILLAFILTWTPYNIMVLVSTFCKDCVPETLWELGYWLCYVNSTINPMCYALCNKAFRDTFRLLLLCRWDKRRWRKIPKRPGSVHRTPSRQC
Sequence of D(2) dopamine receptor (Homo sapiens) (P14416 whole entry, looked up): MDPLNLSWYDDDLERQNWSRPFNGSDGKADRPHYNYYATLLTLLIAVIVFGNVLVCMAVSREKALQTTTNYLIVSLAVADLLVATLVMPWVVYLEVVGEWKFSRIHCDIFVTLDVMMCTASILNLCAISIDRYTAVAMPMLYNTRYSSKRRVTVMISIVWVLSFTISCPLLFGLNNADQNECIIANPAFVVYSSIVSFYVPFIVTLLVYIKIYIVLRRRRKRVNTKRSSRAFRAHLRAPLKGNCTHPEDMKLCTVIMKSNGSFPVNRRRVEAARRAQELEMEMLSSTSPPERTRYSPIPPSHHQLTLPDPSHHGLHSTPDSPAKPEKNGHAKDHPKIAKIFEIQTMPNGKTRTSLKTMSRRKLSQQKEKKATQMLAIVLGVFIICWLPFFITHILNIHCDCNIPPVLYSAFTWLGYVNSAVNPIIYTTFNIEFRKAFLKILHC
Sequence of Beta-2 adrenergic receptor (Homo sapiens) (P07550 whole entry, looked up): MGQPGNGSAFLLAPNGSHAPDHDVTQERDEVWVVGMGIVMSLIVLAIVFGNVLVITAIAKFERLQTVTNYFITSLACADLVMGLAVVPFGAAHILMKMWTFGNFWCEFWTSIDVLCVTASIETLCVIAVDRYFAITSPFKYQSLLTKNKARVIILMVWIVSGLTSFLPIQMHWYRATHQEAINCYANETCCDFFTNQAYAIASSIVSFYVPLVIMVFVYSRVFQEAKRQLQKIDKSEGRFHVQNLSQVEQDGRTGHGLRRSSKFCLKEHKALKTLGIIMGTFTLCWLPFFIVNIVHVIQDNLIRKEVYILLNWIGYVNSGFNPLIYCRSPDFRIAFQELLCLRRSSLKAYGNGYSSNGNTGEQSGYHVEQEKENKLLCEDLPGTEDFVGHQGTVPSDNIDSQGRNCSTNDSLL

Cc1ccc(C(C)(C)C)cc1
inactive: [1] | [2] | [3] | [4] | [5] | [6] | [7] | [8] | [9] | [10] | [11] | [12] | [13] | [14] | [15] | [16] | [17] | [18]

CCCCCCCC(=O)OCCCCCC
inactive: [1] | [2] | [3] | [5] | [6] | [19] | [7] | [8] | [9] | [10] | [11] | [12] | [13] | [14] | [15] | [20] | [17]

CN=C(NC#N)NCCSCc1nc[nH]c1C
inactive: [1] | [2] | [3] | [4] | [19] | [7] | [8] | [20] | [16] | [17] | [18]

C=C1C[C@]23C[C@@]1(O)CC[C@H]2[C@@]12C=C[C@H](O)[C@@](C)(C(=O)O1)[C@H]2[C@@H]3C(=O)O
inactive: [1] | [2] | [3] | [4] | [7] | [8] | [10] | [11] | [12] | [13] | [15] | [20] | [17] | [18]

O=[N+]([O-])c1ccc(F)cc1F
inactive: [1] | [2] | [4] | [5] | [6] | [19] | [7] | [8] | [9] | [10] | [11] | [12] | [13] | [14] | [15] | [20] | [16] | [17]

O=C1CCCCC1
inactive: [1] | [2] | [3] | [4] | [19] | [7] | [8] | [10] | [11] | [12] | [13] | [15] | [20] | [16] | [17] | [18]

CCC(C)c1ccccc1O (stereo unspecified)
inactive: [1] | [2] | [3] | [4] | [19] | [7] | [8] | [10] | [11] | [12] | [13] | [14] | [15] | [20] | [17] | [18]

O=C(O)/C=C/C(=O)O
inactive: [1] | [2] | [3] | [10] | [11] | [12] | [13] | [14] | [20] | [16] | [17] | [18]

C[N+](C)(CCOc1ccccc1)Cc1cccs1
inactive: [1] | [2] | [4] | [5] | [6] | [19] | [7] | [8] | [9] | [10] | [11] | [12] | [13] | [14] | [15] | [20] | [16] | [17] | [18]
